Among all 45,000 compounds or so, about 200 (0.44%) were called active. Inconclusive results (about 7%) are left out. The full list was thinned out, with actives kept by preference. A number with no mark means an inactive call. The call rests on the fitted dose curve; in most records, active means well fitted activation curve with a large enough effect; inconclusive means small, poorly fitted or top-dose-only effect; inactive means no such curve, though single readings can be large or run the other way.
Experiment: qHTS of TDP-43 Inhibitors: NCGC Sytravon Library Screen; further: nearly all actives have a fitted effect of over 55% in size; on growth rescue (activation): 0% is about no effect
Conditions: yeast TDP-43 toxicity rescue, BacTiter-Glo growth, 24 h; series mostly up to 46.1 µM; growth rescue (activation): at the top concentration
Excerpt: The goal of this project is to identify new chemical probes capable of reversing the toxicity associated with TDP-43 which is associated with frontotemporal lobar degeneration and amyotrophic lateral sclerosis. These compounds will provide a complementary approach to deciphering the tangled mechanisms of toxicity and protection that we have uncovered through genome-wide genetic screens and are beginning to uncover in a large-scale proteomics analysis with mass spectroscopy. To this end, a miniaturized assay was developed to be screened against the Molecular Libraries Small Molecule Repository (MLSMR) to discover TDP-43 inhibitors. Please note that in the set-up this yeast-based assay compounds that inhibit as TDP-43, have a read-out as activators. NIH Chemical Genomics Center [NCGC] NIH Molecular Libraries Probe Centers Network [MLPCN] Assay Submitter (PI): Susan Lindquist, Whitehead Institute/MIT MLPCN Grant: R21 NS060957
Dispense 2.5 microL yeast galactose medium per 1536-well plate, pin compound, dispense 2.5 microL TDP-43 expressing yeast in galactose medium at OD600=0.02 (pregrown in raffinose medium to mid-log phase) per well, incubate for 24 hr at 30 deg C, and cell growth will be measured using 5 microL of Bactiter/Glo reagent to entire plate and read using Luminescence Protocol in ViewLux.
Potency means the concentration at half of the fitted maximal effect.

Structure (SMILES)	growth rescue (activation) [%]	Potency
O=C(O)CC1(CC(=O)Nc2cccc(C(F)(F)F)c2)CCCC1	19.5	
O=C(COc1ccc(Br)cc1F)NCC1(N2CCCCC2)CCCCC1	-1.19	
COc1ccc(NC(=O)C2(C)Cc3c(-c4cccc(NC(C)=O)c4)ccnc3O2)cc1 (stereo not given)	-1.39	
Cc1cccc(C(=O)NCC(=O)OCC(=O)N2CC3(C)CC2CC(C)(C)C3)c1 (stereo not given)	2.65	
CCn1c(CSc2nc(C)cc(C)n2)nnc1SCC(N)=O	2.73	
CCc1ccc(N2CC(C(=O)Nc3ccc(S(=O)(=O)Nc4nccs4)cc3)CC2=O)cc1 (stereo not given)	3.52	
Nc1nc(SCC(=O)NN(c2ccccc2)c2ccccc2)n[nH]1	-8.42	
CC(C)N(C)C(=O)CCc1nnc(CCc2c[nH]c3ccccc23)o1	-2.17	
Cc1ccc(/C=N/NC(=O)CN2CCN(Cc3ccccc3)CC2)s1	19.6	
COc1ccc(C(C(=O)NC2CCCC2)N(CCCO)C(=O)Cn2nnc(-c3ccc(C)o3)n2)cc1 (stereo not given)	-3.96	
COc1ccc(N2CCN(c3ccc([N+](=O)[O-])cc3Cl)CC2)cc1	3.99	
O=C1c2ccccc2S(=O)(=O)N1CC(O)Cn1c2ccccc2c2ccccc21 (stereo not given)		12.6 µM (active)
CCOC(=O)C1CCN(c2ccc(C(=O)O)cc2[N+](=O)[O-])CC1	18.7	
COc1ccc(-c2[nH]ncc2CN(C)Cc2cc(C)[nH]n2)c(F)c1	-11.4	
NS(=O)(=O)c1cccc(NC(=O)CN2CCCc3ccccc32)c1	12.9	
O=C(c1cccc(S(=O)(=O)N2CCCC2)c1)N(Cc1ccco1)C1CCS(=O)(=O)C1 (stereo not given)	2.24	
Cc1cc(C)cc(N(CC(=O)NC2CCCC2)C(=O)CCC(=O)Nc2nccs2)c1	4.02	
COc1cc(C(=O)OCc2cc(=O)n3ccsc3n2)ccc1OC(C)C	16.8	
O=[N+]([O-])c1ccc(N2CCN(c3ccc(O)cc3)CC2)c(Cl)c1		12.6 µM (active)
CC(C)(C)c1nnc2sc(SCC(O)=C(C#N)c3nc4ccccc4[nH]3)nn2c1=O	2.04	
CCN(CC(=O)NC(C)C)C(=O)c1cc(S(=O)(=O)N2CCCCC2)ccc1N1CCCCC1	5.21	
COc1ccc(NC(=O)C2COc3ccccc3O2)cc1 (stereo not given)	20.8	
CCc1ccc(OC2(C)CCN(CCOc3ccc(C)cc3)C2)cc1 (stereo not given)	16.9	
Cn1c(NCc2cccnc2)nc2cc(-c3ccc(F)cc3)sc2c1=O	0.425	
COc1ccc(CNc2ncnc3ccccc23)cc1	-6.94	
CNCC(O)CN1CCN(c2ccccc2OC)CC1 (stereo not given)	-12.4	
CC1CN(C(=S)SCC(=O)c2ccccc2)CC(C)O1 (stereo not given)	20.5	

Structure (SMILES)	growth rescue (activation) [%]	Potency
O=C(Cc1ccccc1)Nc1c(Cl)ccc2nsnc12	-0.414	
COc1ccc(OCC(=O)NNC(=O)c2cccc(C)c2)cc1	5.1	
Cc1ccc(N2C(=O)CN=C2Nc2nc(C)cc(C)n2)cc1	-13.7	
Cc1ccc(C(=O)NC2CCN(C(=O)Nc3ccc(F)cc3)CC2)cc1	5.39	
CCc1cc(-c2nnc(SCC(=O)NC3CC3)n2C)cs1	0.827	
COc1ccc(-c2nn(C)c(=O)c3ccccc23)cc1CNC(=O)C1CCCCC1	10.4	
CC1CCN(c2ccc(C(=O)Nc3nnc(C4CC4)s3)cc2[N+](=O)[O-])CC1	1.71	
CC(C)CN1CCNC(=O)C1CC(=O)N(C)CC1CCOCC1 (stereo not given)	-15.8	
Cn1cc(CN2CCCCC2c2ccccn2)c(-c2ccc3c(c2)OCCO3)n1 (stereo not given)	-18.4	
CCOC(=O)/C(=N\Nc1ccccc1Cl)N(C)C1CCS(=O)(=O)C1 (stereo not given)	17.3	
CC1CN(c2nc(-c3ccccc3)nnc2-c2ccccc2)CC(C)O1 (stereo not given)		12.6 µM (active)
COc1cccc(CC(=O)OCC(=O)NCc2ccc3c(c2)OCO3)c1	-6.63	
O=C(CN1CCC(O)(c2cccc(C(F)(F)F)c2)CC1)NCCc1ccccc1	-14.5	
Cc1ccc(N2CCN(C(=O)c3cccs3)CC2)c(C)c1	12.1	
CN(c1ccccc1)S(=O)(=O)c1cccc(NC(=O)Cc2c(F)cccc2Cl)c1	9.22	
CC(C(=O)Nc1ccc(F)c(F)c1F)N1CCCCCC1 (stereo not given)	14.6	
O=C(N/N=C/c1ccc2c(c1)OCO2)C(=O)N1CCCC1	10.5	
Cc1ccc(NC(=O)CN(C)C(=O)c2ccc(Br)o2)cc1	-3.69	
Cc1cc(C)cc(N(CC(=O)NCCSCc2ccco2)S(C)(=O)=O)c1	-12.8	
COc1ccc(N2CCN(C(=O)C3CCN(C(=O)c4ccccc4Cl)CC3)CC2)cc1	9.74	
Cc1nn(-c2ccccc2)c2c1C(c1cccc([N+](=O)[O-])c1)N(c1ccccc1)C(=O)N2 (stereo not given)	-1.22	
COc1ccc(S(=O)(=O)N2CCOCC2)cc1NC(=O)CSc1nnc(NC2CC2)s1	8.11	
CC1(C(=O)Nc2cccc3cccnc23)CCN1C(=O)CCC1CCCC1 (stereo not given)	23.9	
COc1ccc(CN2CCC(C)(Oc3cccc(F)c3)C2)c2ccccc12 (stereo not given)	-7.83	
COC(=O)c1ccc(CN2CCC(CO)(Cc3ccc(OC)cc3)CC2)cc1	-3.6	
O=C(C1CCN(Cc2ccc(Cl)cc2)CC1)N1CCN(Cc2ccc3c(c2)OCO3)CC1	14.4	
CC(C(=O)O)n1cnc2sc3c(c2c1=O)CCCC3 (stereo not given)	3.86	

Structure (SMILES)	growth rescue (activation) [%]	Potency
COc1cccc(CC2(CO)CCN(Cc3cnc(-c4cccc(C)c4)nc3)CC2)c1	8.67	
COc1cc(C(c2c(NC(=O)c3ccco3)sc(C)c2C)N2CCOCC2)cc(OC)c1OC (stereo not given)	20.2	
O=C(NCCc1ccc(F)cc1)c1n[nH]c2ccccc12	28.9	
CC(=O)NC(Cc1ccc(F)c(F)c1)C(=O)NC1CCN(c2nnnn2-c2ccccc2)CC1 (stereo not given)	-0.882	
COc1ccc(NC(=O)C2Cc3c(-c4ccc(Cl)cc4)ccnc3O2)cc1 (stereo not given)		20 µM (active)
Cc1nc2c(OCc3ccc(Cl)cc3Cl)cccn2c1N(C)CC1CC1	-1.5	
O=c1c(-c2ccc(Cl)cc2)[n+]([O-])c2ccccc2n1OCc1nc2ccccc2[nH]1	-4.37	
Cc1ccc(NC(=O)c2ccc(Cl)nc2)cc1S(=O)(=O)N1CCOCC1	1.92	
Cc1ccc(C)c(NC(=O)c2ccc3nccnc3c2)c1	-4.87	
NS(=O)(=O)c1ccc(CCNc2nc(C(F)(F)F)nc3ccccc23)cc1	10.7	
COc1ccc2cc(S(=O)(=O)Nc3ccccn3)ccc2c1	16	
CC(NC(=O)COC(=O)c1cc(=O)[nH]c2ccccc12)c1ccccc1 (stereo not given)	-3.18	
N#Cc1ccccc1NC(=O)c1ccc2c(c1)OCO2	15.1	
CN(CC(=O)NC(=O)Nc1ccccc1F)Cc1ccccc1	-6.54	
CC(=O)C1=C(C)NC2=C(C(=O)CC(C)(C)C2)C1C (stereo not given)	7.05	
O=C(c1ccc(F)cc1)N1CCC(n2nnc3ccccc32)CC1	1.07	
CCn1cc(C(=O)NCC(=O)NC(C)(C)CO)c(=O)c2cc3c(cc21)OCO3	6.6	
O=C(NCc1ccc(F)cc1)c1cc(C2CCCCN2C(=O)c2cccs2)on1 (stereo not given)	22.8	
CC1(C(=O)NCc2ccc3c(c2)OCO3)CCN1C(=O)Cc1cccc2ccccc12 (stereo not given)	22.8	
Oc1ccccc1C=NC1CCCCC1N=Cc1ccccc1O (stereo not given)	1.52	
Cc1cccc(NC(=S)N2CCC(O)CC2)c1C	11.9	
COc1cccc(CC(=O)Nc2nc(-c3ccc(OC)c(OC)c3)cs2)c1	14.4	
N#Cc1nc(Cc2cccc3ccccc23)oc1NCc1ccc2c(c1)OCO2		12.6 µM (active)
O=c1[nH]oc(O)c1-c1ncc(C(F)(F)F)cc1Cl	-3.8	
CCOc1cc(NC(=O)CCl)c(OCC)cc1NC(C)=O	-3.67	
O=C(Nc1ccccc1)/C(=C\c1ccco1)NC(=O)c1ccco1	2	

— PubChem BioAssay AID1347073 (National Center for Advancing Translational Sciences (NCATS), 2019)
